# Laboratory results: PubChem BioAssay
# Assay: COS7 lysate on small-molecule microarray, probe aHis, 635 nm (AID 1123);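 also: z-score combines 667nm fluorescence intensity with signal-to-noise per printed compound spot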
# Settings: COS7 cell lysate, fluorescence, higher = more signal
row,SMILES,composite z-score
1,Cc1ccc(S[C@]2(C(=O)NCCCN(C)C)CC(=O)N(C3CCCCC3)[C@@H]2c2ccc(CO)cc2I)cc1,1.51
2,O=C1C2C=CC(C(O)C#Cc3ccccc3)N(Nc3ccccc3)C2C(=O)N1c1ccccc1 (stereo unspecified),1.94
3,O=C1NC(=O)C2C1C=CC(C(O)C=Cc1ccc([N+](=O)[O-])cc1)N2Nc1ccccn1 (stereo unspecified),1.4
4,Cc1ccc(S(=O)(=O)N[C@H]2COC(=O)CC=C[C@H](C)COC(=O)N[C@@H](C)C(=O)CC=C[C@@H]2C)cc1,-0.43
5,Cc1ccc(N2C(=O)c3ccccc3[C@](C)(C(=O)NCC(C)C)[C@@H]2c2ccc(CO)cc2)nc1,0.437
6,O=C1C2C=CC(C(O)c3ccccc3)N(n3cnnc3)C2C(=O)N1Cc1ccccc1 (stereo unspecified),0.775
7,COc1cc([C@@H]2N[C@H](C(=O)O)Cc3c2[nH]c2ccccc32)cc(OC)c1OC,-0.0553
8,C=CCNC(=O)[C@H]1[C@@H]2C(=O)O[C@@H](c3ccccc3)[C@@H](c3ccccc3)N2[C@@H](c2ccc(O)cc2)[C@]12C(=O)Nc1ccc(C#CCNC(N)=O)cc12,0.789
9,CCC#CCN(Cc1ccccc1Br)[C@H](/C=C/c1ccccc1)[C@@H](O)Cc1ccccc1,0.301
10,CCCC=C(CCC)[C@@H](NC(=O)c1ccccc1)c1ccccc1,0.341
11,CO[C@H]1O[C@H](CO)[C@@H](OC(=O)CCc2ccccc2)[C@@H]2OC(=O)[C@H](Cc3cccc(Br)c3)C/C=C/C[C@@H](Cc3cccc(Br)c3)C(=O)O[C@@H]12,1.04
12,C=CCC(OC(C)=O)[C@@H]1[C@@H](N(Cc2cccc3ccccc23)C(=O)c2ccc(C)cc2)c2cc(OCCCO)ccc2N1C(=O)c1ccc(-c2ccccc2)cc1 (stereo partly specified),0.143
13,Cc1ccc(N2C(=O)c3ccccc3[C@](C)(C(=O)O)[C@@H]2c2ccc(CO)cc2)nc1,-0.471
14,C[C@@H]1CC[C@H]2C(=O)N3[C@@H](CC[C@@H](C)[C@@H]3c3cccc(N4CCOCC4)c3)C(=O)N2[C@H]1c1cccc(N2CCOCC2)c1,0.8
15,Cc1ccc(S[C@]2(C(=O)NCCN3CCOCC3)CC(=O)N(C3Cc4ccccc4C3)[C@@H]2c2ccc(CO)cc2I)cc1,1.42
16,N#Cc1ccc(NN2C(C(O)c3ccc(I)cc3)C=CC3C(=O)N(c4ccccc4)C(=O)C32)cc1 (stereo unspecified),2.21
17,CCOC(=O)[C@H]1C/C=C/C[C@H](C(=O)OCC)C(=O)O[C@H]2[C@@H](OC)O[C@H](CO)[C@@H](OC(=O)Nc3ccc(Br)cc3)[C@@H]2OC1=O,2.22
18,C[C@@H]1C=CCC(=O)OC[C@H]2O[C@@H](C=C[C@@H]2O)[C@H](C)C=CCC(=O)OC[C@H]2O[C@H]1C=C[C@@H]2O,-0.268

row,SMILES,composite z-score
1,CO[C@@H]1COC(=O)[C@H](C)NC(=O)CC=C[C@@H](C)[C@H](NS(=O)(=O)c2ccc(C)cc2)COC(=O)CC=C[C@@H]1C,0.0657
2,C=C(CCCC)/C(=C/C[C@@H](OC(=O)c1ccncc1)c1cccc(OCCO)c1)c1cc(C(=O)OC)ccc1OC,2.84
3,[N-]=[N+]=NCc1ccccc1C[C@]1(C(N)=O)N=C(c2ccc(OCCCO)cc2)O[C@H]1c1ccccc1CN=[N+]=[N-],2.16
4,CCCCO[C@H]1C[C@H]2C(Br)=C[C@@]1(CO)C(=O)[C@]21CO1,0.124
5,CC(C)N1CC=CC23O[C@@H]4/C=C\CCCOC(=O)C4[C@H]2C(=O)N(CCCCCO)[C@@H]3C1=O (stereo partly specified),-0.0414
6,CO[C@@H]1COC(=O)[C@H](C)NC(=O)CC=C[C@@H](C)[C@H](OC)COC(=O)[C@H](C)NC(=O)CC=C[C@H]1C,-0.466
7,CCOC(=O)C[C@H]1[C@H](OC(=O)Cc2ccc3c(c2)OCO3)[C@@H](NC(=O)c2ccc3ccccc3c2)c2cc(OCCCO)ccc2N1C(=O)Cc1ccc(OC)cc1,1.54
8,CCCN1C(=O)[C@@]2(CCS(=O)(=O)c3ccccc3)N=C(c3ccc(OCCCO)cc3)O[C@H]2c2ccccc21,2.41
9,CCCC[C@@H]1C[C@H]1[C@@H](NC(=O)c1cccs1)c1ccc(Cl)cc1,1.08
10,C[C@H]1COC(=O)[C@@H]2CCCN2C(=O)[C@@H](C)COC(=O)[C@@H]2CCCN2C1=O,-0.99
11,[N-]=[N+]=NCc1ccccc1C[C@@]1(C(=O)O)N=C(c2ccc(OCCCO)cc2)O[C@@H]1c1ccccc1N=[N+]=[N-],2.05
12,O=C1C2C=CC(C(O)C(c3ccccc3)c3ccccc3)N(Nc3ccc([N+](=O)[O-])cc3)C2C(=O)N1c1ccccc1 (stereo unspecified),3.13
13,CO[C@H]1COC(=O)[C@H](CCSC)NC(=O)CC=C[C@@H](C)COC(=O)[C@@H](OCc2ccccc2)C=C[C@@H]1C,-0.345
14,CCC(=O)[C@]12O[C@@]3([C@@H]4C(=O)OCC[C@@H]41)N(Cc1ccccc1)C(C)=C(C(=O)OC)[C@@H](c1ccccc1)N3C2=O,-0.859
15,COC(=O)[C@@]1(Cc2ccc(OC)cc2)[C@H]2c3cc(C(=O)N(C)C)n(CCc4ccc(OC)c(Br)c4)c3C[C@H]2CN1C(=O)c1ccccc1,2.9
16,C#CCCCON=C1C[C@@H](O)[C@@H](O)[C@@H]2[C@@H]3C(=O)N(Cc4ccc5c(c4)OCO5)C(=O)[C@@H]3CC[C@H]12,1.21
17,COC(=O)c1c(CC[C@@H](CO)NC(=O)N[C@H](Cn2cc(-c3cncn3C)nn2)C(C)C)oc(C(C)=O)c1C(=O)OC,0.651
18,CCOC(=O)C1=CC[C@@H](c2ccc(-c3ccc(OCc4ccccc4)cc3)c(OC)c2)N(S(=O)(=O)c2ccc(C)cc2)[C@H]1c1ccccc1,1.64
